{
  "source": "PubChem BioAssay (EPA / NIEHS)",
  "note": "The source made the active and inactive calls. How the source made its calls: active means hit-call score of the fitted dose curve at least 0.9, where 1 is the maximum; inactive means score below 0.9.",
  "data": [
    {"test": "APR_HepG2_p53Act_72hr: Apredica 72-hour HepG2 Assay for p53 Activation (AID 2282923);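 further: average cellular p53 protein immunofluorescence intensity in HepG2 cells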", "conditions": "high-content imaging, actives raise or lower the signal", "procedure": "APR_HepG2_72hr is a cell-based, multiplexed-readout assay that uses HepG2, a human liver cell line, with measurements taken at 72 hours after chemical dosing in a 384-well plate.APR_HepG2_p53Act_72hr is one of 10 assay component(s) measured or calculated from the APR_HepG2_72hr assay. It is designed to make measurements of dna content, a form of viability reporter, as detected with fluorescence intensity signals by HCS Fluorescent Imaging technology.Data from the assay component APR_HepG2_p53Act_72hr was analyzed into 1 assay endpoint. This assay endpoint, APR_HepG2_p53Act_72hr, was analyzed with bidirectional fitting relative to DMSO as the negative control and baseline of activity. Using a type of viability reporter, measures of protein for gain or loss-of-signal activity can be used to understand the signaling at the pathway-level as they relate to the gene TP53. Furthermore, this assay endpoint can be referred to as a primary readout, because this assay has produced multiple assay endpoints where this one serves a signaling function. To generalize the intended target to other relatable targets, this assay endpoint is annotated to the dna binding intended target family, where the subfamily is tumor suppressor.\nCells were treated with dimethyl sulfoxide (DMSO) as a solvent control at a final concentration of 0.5% v/v or with compounds in DMSO with a resulting final DMSO concentration of 0.5% v/v. Compound treatment was done at concentrations of 0.39, 0.78, 1.56, 3.12, 6.24, 12.5, 25, 50, 100, and 200 uM in duplicate on each plate. Cells were treated with compounds for 1, 24, or 72 hr. Carbonyl […] m-chloro-phenylhydrazone (CCCP) and taxol were used as positive controls for mitochondrial function and cytoskeletal stability, respectively; DMSO served as the negative control for this experiment. Cells were fixed by the direct addition of 50 uL formaldehyde in Hank's Balanced Salt Solution (HBSS) to a final concentration of 3.7%. After incubation in the fixation medium for 30 min at room temperature (293-298 K), cells were rinsed twice with HBSS and treated with cell permeabilization buffer (16 uL of 0.5% Triton X-100) for 10 min at room temperature (293-298 K) before labeling. For mitochondrial membrane potential and mitochondrial measurements, pre-fixed cells were incubated with 50 uL of MitoTracker Red CMXRos (Invitrogen) at a concentration of 250 nM for 30 min before fixation. In the remaining cases, post-fixed cells were labeled by incubation with a multiplexed mixture of primary antibodies in HBSS for 60 min at room temperature (293-298 K) to detect immunoreactivity of c-Jun (1:500), phospho-histone H3 (1:100), phospho-histone H2A.x (1:200), p53 (1:400), alpha-tubulin (1:200) and Hoechst 33342 (2 ug/mL). Cells were labeled for multiplexed imaging on two separate plates: a) Hoechst 33342, MitoTracker Red, phospho-histone H3, and alpha-tubulin, and b) Hoechst 33342, phospho-histone H2A.x, and c-Jun. A final rinse with HBSS (50 uL) was performed before analysis. The primary and secondary antibodies for the proteins were phospho-histone H3 (rabbit anti-phospho-histone H3 and FITC-donkey anti-rabbit IgG), phospho-histone H2A.x (mouse anti-phospho-histone H2A.x and FITC-donkey anti-mouse IgG), c-Jun (rabbit anti-phospho-c-Jun and Cy3-donkey anti-rabbit IgG), p53 (sheep anti-p53 and Cy5-donkey anti-sheep IgG), alpha-tubulin (mouse anti-alpha-tubulin and Cy5-donkey anti-mouse IgG). These antibodies are available as the CellCiphr HepG2 assay kit (Millipore).Digital images of each well were captured using a Cellomics ArrayScan VTI (Thermo Scientific Cellomics) (0.8 NA objective, 0.63x optical coupler, and XF-93 filter set) at 20x magnification. The images were acquired using the autofocus feature of the ArrayScan instrument, which entails the following steps. First, the camera focuses on channel 1 (Hoechst 33342), where nuclei are identified. Second, a Z offset of 1 um is used for capturing mitochondria (MitoTracker Red). […]", "values": [
      {"molecule": "Cc1ccc(C(C)(C)C)c(O)c1", "outcome": "inactive"},
      {"molecule": "CCCCC(CC)CO", "note": "(stereo not given)", "outcome": "inactive"},
      {"molecule": "CN(C)CCCN1c2ccccc2Sc2ccc(Cl)cc21", "AC50": "100 µM (active)"},
      {"molecule": "CCCC[C@H]1CN(CC2CCOCC2)C(=O)OC12CCN(C1(C)CCN(C(=O)c3c(C)ncnc3C)CC1)CC2", "outcome": "inactive"},
      {"molecule": "CO[C@@H]1COCC[C@@H]1N[C@@H]1CC[C@@](C(=O)N2CCc3ncc(C(F)(F)F)cc3C2)(C(C)C)C1", "outcome": "inactive"},
      {"molecule": "CCC(C)N(C)C(=O)c1cc2ccccc2c(-c2ccccc2Cl)n1", "note": "(stereo not given)", "outcome": "inactive"},
      {"molecule": "CCCCCCC(CCCCCCCCCCC(=O)OCC(COC(C)=O)OC(C)=O)OC(C)=O", "note": "(stereo not given)", "outcome": "inactive"},
      {"molecule": "O=C1O[C@H]([C@H](O)CO)C(O)=C1O", "outcome": "inactive"},
      {"molecule": "CN(C)C(=O)NC1(c2ccccc2)CCN(CCC[C@]2(c3ccc(Cl)c(Cl)c3)CCCN(C(=O)c3ccccc3)C2)CC1", "AC50": "10.3 µM (active)"},
      {"molecule": "O=C(O)CC(O)(CC(=O)O)C(=O)O", "outcome": "inactive"},
      {"molecule": "CS(=O)(=O)c1ccc([C@@H](C[C@H]2CCC(=O)C2)C(=O)Nc2cnccn2)cc1Cl", "outcome": "inactive"},
      {"molecule": "O=C(O)CN(CC(=O)O)CC(=O)O", "outcome": "inactive"},
      {"molecule": "COC(=O)CCCC(=O)OC", "outcome": "inactive"},
      {"molecule": "CN(C)CCCN(C)CCCN(C)C", "outcome": "inactive"},
      {"molecule": "Cc1cc(Cc2ccc(N)c(C)c2)ccc1N", "outcome": "inactive"},
      {"molecule": "CCCCCCCCCCCCCCOS(=O)(=O)O", "AC50": "111 µM (active)"},
      {"molecule": "CC(C)(O)c1ccc(CNC(=O)c2cccnc2Oc2ccc(F)cc2)cc1", "outcome": "inactive"},
      {"molecule": "COC(=O)[C@H]1[C@H]2C[C@@H]3c4[nH]c5cc(OC)ccc5c4CCN3C[C@H]2C[C@@H](OC(=O)c2cc(OC)c(OC)c(OC)c2)[C@@H]1OC", "AC50": "24.6 µM (active)"},
      {"molecule": "CCc1nc(N)nc(N)c1-c1ccc(Cl)cc1", "AC50": "3.77 µM (active)"},
      {"molecule": "COC(=O)CCC(=O)OC", "outcome": "inactive"},
      {"molecule": "C=CCc1ccc(OC)c(OC)c1", "outcome": "inactive"},
      {"molecule": "Cc1c(C)c2c(c(C)c1O)CCC(C)(COc1ccc(CC3SC(=O)NC3=O)cc1)O2", "note": "(stereo not given)", "AC50": "65.2 µM (active)"},
      {"molecule": "OCC(O)CO", "outcome": "inactive"},
      {"molecule": "NC(=Nc1ccccc1)Nc1ccccc1", "AC50": "23.4 µM (active)"},
      {"molecule": "NCCOCCOCCN", "AC50": "7.09 µM (active)"},
      {"molecule": "CCCCCCCCCC[N+](C)(C)[O-]", "outcome": "inactive"},
      {"molecule": "CCCCc1nc2cccnc2n1Cc1ccc(-c2ccccc2-c2nnn[nH]2)cc1", "outcome": "inactive"},
      {"molecule": "Oc1ccccc1O", "outcome": "inactive"},
      {"molecule": "Nc1nc(Cl)nc2c1ncn2[C@H]1C[C@H](O)[C@@H](CO)O1", "AC50": "0.038 µM (active)"},
      {"molecule": "CC1(C)C(=O)NC(=O)N1CO", "outcome": "inactive"},
      {"molecule": "CCc1cc(C2=C(C(=O)O)N(c3ccccc3C(F)(F)F)S(=O)(=O)c3ccccc32)cc2c1OCO2", "outcome": "inactive"},
      {"molecule": "C=CCCCCCCCCCCCC", "AC50": "93.4 µM (active)"},
      {"molecule": "c1ccc2occc2c1", "outcome": "inactive"},
      {"molecule": "S=c1[nH]c2ccccc2s1", "outcome": "inactive"},
      {"molecule": "CC(=O)S[C@H](C(=O)N[C@H]1Cc2ccccc2[C@H]2CCC[C@@H](C(=O)O)N2C1=O)C(C)C", "outcome": "inactive"},
      {"molecule": "CC1=C(C)S(=O)(=O)CCS1(=O)=O", "AC50": "73.8 µM (active)"},
      {"molecule": "COc1ccc(C(=O)Nc2nc3ccccc3c(NCc3ccccc3)c2C#N)cc1", "outcome": "inactive"},
      {"molecule": "CCCCC(CC)COC(=O)CCCCCCCC(=O)OCC(CC)CCCC", "note": "(stereo not given)", "outcome": "inactive"},
      {"molecule": "CCCCCCCC(=O)OC", "outcome": "inactive"},
      {"molecule": "COc1ccc(OC(F)(F)F)cc1CN[C@H]1CCCN[C@H]1c1ccccc1", "AC50": "24.3 µM (active)"}
    ]}
  ]
}
